# Among all 11,000 compounds or so, about 310 (2.8%) were called active. Cut-off read from the data, not from the text of the source: active = activity change below about -85%; inactive = the rest. Many of the other results were omitted from the sample, so actives are more common in it than they were.
# Test system: intestinal alkaline phosphatase [Mus musculus]
# Test: mouse intestinal phosphatase enzyme activation – biochemical, luminescence, single concentration, confirmation (AID 434970)
# Details: purified mouse IAP, CDP-Star luminescence, 30 min, at 10 µM; activation factor: measured here: IAP activation factor, stronger effect = higher value; activity change, negative = activation: stronger effect = lower value
SMILES,activation factor,"activity change, negative = activation"
Cc1ccc(C)c(NC(=S)NC2CC3CCCC(C2)N3CC(C)C)c1 (configuration not stated),1.24,-23.9% (inactive)
O=C(NCCNS(=O)(=O)c1ccccc1)c1cc(OCC(F)(F)F)ccc1OCC(F)(F)F,1.09,-9.5% (inactive)
Cc1ccc(NC(=S)NC2CCSc3ccccc32)cc1 (configuration not stated),1.37,-36.6% (inactive)
COc1ccc(NC(=O)Nc2ccc3c(c2)C(=O)N([C@H](C)CO)C[C@H](C)[C@@H](CN(C)C(=O)Nc2ccc4c(c2)OCO4)O3)cc1,1.63,-62.9% (inactive)
Cc1cc(NC(=O)CSc2ccc(-c3ccccc3)nn2)no1,0.978,2.15% (inactive)
COc1ccc(NC(=O)Cc2ccccc2)cc1,0.897,10.3% (inactive)
COc1cccc(NC(=S)NCCC(c2ccccc2)c2ccccc2)c1,3.53,-253% (active)
S=C(NCc1ccc(Cl)cc1Cl)Nc1ccccc1,1.41,-41% (inactive)
O=C(NCCOc1ccccc1F)Nc1ccc(Br)cc1,1.46,-45.9% (inactive)
CCc1ccccc1NC(=S)NC1CC2CCCC(C1)N2Cc1cccs1 (configuration not stated),1.01,-0.9% (inactive)
CCOc1ccc2[nH]c3c(NCCC(C)C)ncnc3c2c1,1.85,-84.7% (inactive)
COC(=O)[C@H](C)N(Cc1ccc(Cl)c(Cl)c1)S(=O)(=O)CCNC1CCCC1,0.943,5.7% (inactive)
Cc1cc(NC(=O)c2ccc(C)s2)n(-c2ccccc2)n1,1.01,-0.8% (inactive)
COc1cccc(-c2csc(NC(=O)Nc3ccccc3)n2)c1,2.11,-111% (active)
CC(=O)c1cccc(NC(=O)Nc2cccnc2)c1,1,-0.35% (inactive)
Cc1ccc(C2=NN3C(C(=O)c4ccccc4)Oc4ccccc4C3C2)cc1 (configuration not stated),0.916,8.35% (inactive)
Cc1cc(NC(=O)CC23CC4CC(C2)CC(CC(=O)Nc2cc(C)on2)(C4)C3)no1,1.02,-1.55% (inactive)
CCc1cc(Cn2nc(-c3ccccc3)cc2C(=O)NCc2cccc(Br)c2)on1,2.8,-180% (active)

SMILES,activation factor,"activity change, negative = activation"
Cc1nn(Cc2ccc(Cl)c(Cl)c2)c(C)c1NC(=O)c1cn(-c2ccccc2)nc1-c1ccccc1,2.62,-162% (active)
C[C@H](CO)N1C[C@H](C)[C@@H](CN(C)C(=O)Nc2ccccc2)Oc2ccc(NC(=O)Nc3ccccc3)cc2C1=O,2.23,-123% (active)
O=C(Nc1ccc2c(c1)OCCO2)C1CCN(S(=O)(=O)c2cccc3nsnc23)CC1,0.988,1.25% (inactive)
COc1ccc(S(=O)(=O)Nc2ccccc2)cc1OC,0.947,5.35% (inactive)
COCCC(=O)N(Cc1ccc2c(c1)OCO2)C(C(=O)NC1CCCCC1)c1ccncc1 (configuration not stated),0.912,8.8% (inactive)
COc1cccc(NC(=O)Nc2cccn(Cc3ccccc3)c2=O)c1,1.01,-1.1% (inactive)
CCOC(=O)c1c(C)[nH]c(C(=O)CSc2nnc(CC(C)c3ccccc3)o2)c1C (configuration not stated),0.943,5.7% (inactive)
C[C@H](CO)N1C[C@H](C)[C@@H](CN(C)C(=O)NC2CCCCC2)Oc2ccc(NC(=O)Nc3ccccc3)cc2C1=O,2,-99.6% (active)
O=C(Nc1ccc(Cl)cc1)NC1CCCCC1Cc1ccco1 (configuration not stated),2.11,-111% (active)
CC(C)=CCC/C(C)=C/CNC(=O)C[C@H]1C[C@H](C(=O)N(C(C)C)C(C)C)[C@@]2(C)c3[nH]c4ccc(Cl)cc4c3CCN2C1=O,1.25,-25.1% (inactive)
CC/C(=N\n1nnnc1Nc1ccccc1)c1ccccc1,1.02,-2.45% (inactive)
COc1cccc(NC(=O)Nc2ccc(C)c(Cl)c2)c1,2.17,-117% (active)
CCOC(=O)N1CCN(C(=O)Nc2ccc(Cl)cc2Cl)CC1,1.02,-1.6% (inactive)
Nc1ncnc2c1ncn2[C@@H]1O[C@H](CNC(=O)[C@@H](N)CO)[C@@H](O)[C@H]1O,0.992,0.75% (inactive)
CCCN=C1N(CC)C[C@@H]2[C@@H]3C(=O)N(Cc4ccccc4)C(=O)[C@@H]3[C@](Cc3ccccc3)(C(=O)OC)N12,1.07,-7.35% (inactive)
CC(C)c1ccc(NC(=O)C2CC(=O)Nc3nc4ccccc4n32)cc1 (configuration not stated),2.38,-138% (active)
FC(F)Sc1ccc(NC(=S)NCc2ccccc2)cc1,1.27,-26.5% (inactive)
COC(=O)c1c(NC(=O)Nc2ccc(Cl)cc2)sc(C)c1C,0.99,1% (inactive)
